Data reported in PubChem BioAssay (NCATS).
Records with an inconclusive call do not appear. A call without a number means that no potency is given here. Activity calls are given as the source filed them. Calls follow the shape of the full dose curve.

How the values were obtained:
[1] = Primary qHTS for Huh7 cytotoxicity: counterscreen for inhibitors of MERS-S pseudotyped particle cell entry (AID 1479147)
[2] = Primary qHTS for Vero E6 cytotoxicity: counterscreen for inhibitors of SARS-S pseudo-typed particle cell entry (AID 1479150)
[3] = Primary qHTS for inhibitors of MERS-S pseudo-typed particle cell entry (AID 1479149); also: nearly all actives have a fitted effect of over 60% in size

Structure (SMILES) | Potency [1] | Potency [2] | Potency [3]
O=C(CCCN1CC=C(n2c(=O)[nH]c3ccccc32)CC1)c1ccc(F)cc1 | inactive | inactive | –
CCC1NC(=O)c2cc(S(N)(=O)=O)c(Cl)cc2N1 (stereo not given) | inactive | inactive | inactive
CN1CCN(c2cc3c(cc2F)c(=O)c(C(=O)O)cn3-c2ccc(F)cc2)CC1 | inactive | inactive | inactive
CCCCCCCCCCCCCCCCC(C(=O)O)C(O)(CC(=O)O)C(=O)O (stereo not given) | inactive | inactive | inactive
Clc1ccc(C(Cn2ccnc2)OCc2ccsc2Cl)c(Cl)c1 (stereo not given) | inactive | inactive | –
O=C(OCc1ccccc1)c1ccc(O)cc1 | inactive | inactive | inactive
CCOc1ccc(C(=O)OCCN(CC)CC)cc1 | inactive | inactive | inactive
CCOc1ccccc1O[C@H](c1ccccc1)[C@H]1CNCCO1 | inactive | inactive | inactive
O=C(c1ccc(F)cc1)C1CCN(CCn2c(=O)[nH]c3ccccc3c2=O)CC1 | inactive | inactive | –
CCCCNc1ccc(C(=O)OCCN(CC)CC)cc1 | inactive | inactive | inactive
CCOC(=O)OCC/C(SC(=O)OCC)=C(\C)N(C=O)Cc1cnc(C)nc1N | inactive | inactive | inactive
CC(=O)Nc1ccc(S(=O)(=O)Nc2ccc([N+](=O)[O-])cc2)cc1 | inactive | inactive | inactive
CCCCc1cc2ccccc2c(OCCN(C)C)n1 | inactive | inactive | –
COC(=O)C1=C(C)NC(C)=C(C(=O)OC)C1c1ccccc1[N+](=O)[O-] | inactive | inactive | inactive
O=C(Nc1ccc(Cl)cc1)Nc1ccc(Cl)c(C(F)(F)F)c1 | inactive | inactive | –
